This is a sample that favours compounds with a hit; in the whole collection about 4.1% have one here.
hgDAF12 agonist – activates the H. glycines DAF-12 receptor ligand-binding domain | HEK293 GAL4-hgDAF12 UAS-luciferase reporter, agonist luminescence; normalized to butyrate control | activation, % at 6.8 µM | 370,000 tested, 1.8% active | AID 687014;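 active = activation above a cutoff set at the mean of all screened compounds plus 3 SD, cut at about 10% in these data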;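 note: 0% = DMSO wells and 100% = sodium butyrate wells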
ssDAF-12 act – activators of S. stercoralis DAF-12 nuclear receptor; HEK293 ssDAF-12/GRIP1 lit1-tk-luc reporter, luminescence; % of 3 µM dafachronic acid response; activation, % at 6.8 µM; 370,000 tested, 1% active; AID 652126;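 active = activation above the mean over all tested compounds plus 3 SD, cut at about 0.9% in these data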;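 note: 0% = DMSO-only wells and 100% = 3 µM delta7-dafachronic acid wells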
hcDAF-12 act – activates DAF-12 receptor from parasite H. contortus; 370,000 tested, 1.4% active; HEK293 hcDAF-12 lit1-tk-luc reporter, luminescence; 0% DMSO, 100% Δ7-dafachronic acid; activation, % at 6.8 µM;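 active = activation above the mean of all tested compounds plus 3 SD, cut at about 5.5% in these data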;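 note: 100% = response to 3 µM Δ7-dafachronic acid high control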
DAX1 inh-1 – inhibitors of DAX1 repression of SF-1 activated StAR promoter; 370,000 tested, 1.1% active; HEK293T StAR-luciferase reporter, SF-1/DAX-1 repression relief; AID 652010; inhibition, % at 6.8 µM;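 active = inhibition above the mean over all tested compounds plus 3 SD, cut at about 3.6% in these data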;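 note: 0% = DAX-1 cells with DMSO and 100% = cells lacking DAX-1 with DMSO; higher inhibition means more luminescence from relief of DAX-1 repression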
DAX1 inh-2 – inhibitors of human orphan nuclear receptor DAX1 (NR0B1) | 340,000 tested, 0.99% active | AID 504766 | HEK293 Gal4-DAX1 luciferase reporter, luminescence | inhibition, % at 6.75 µM;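 active = inhibition above the mean over all tested compounds plus 3 SD, cut at about 4.2% in these data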;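 note: 0% = DAX1-transfected cells with DMSO and 100% = empty-vector control cells with DMSO; inhibition shows as a rise in luminescence from relieved DAX1 repression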
DAX1 conf – NR0B1 (human) inhibition, confirmation | shares compounds with DAX1 inh-1 | HEK293T StAR-promoter luciferase reporter, SF-1/DAX-1 repression | inhibition, % at 6.8 µM | 2,400 tested, 87% active | AID 652134;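 active = inhibition above the average of every tested compound plus 3 SD, cut at about 3.8% in these data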;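 note: 0% = DAX-1 cells with DMSO and 100% = no DAX-1 control cells with DMSO; active compounds raise luminescence by relieving repression of the StAR reporter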
Target sequence (P51843 whole entry, looked up): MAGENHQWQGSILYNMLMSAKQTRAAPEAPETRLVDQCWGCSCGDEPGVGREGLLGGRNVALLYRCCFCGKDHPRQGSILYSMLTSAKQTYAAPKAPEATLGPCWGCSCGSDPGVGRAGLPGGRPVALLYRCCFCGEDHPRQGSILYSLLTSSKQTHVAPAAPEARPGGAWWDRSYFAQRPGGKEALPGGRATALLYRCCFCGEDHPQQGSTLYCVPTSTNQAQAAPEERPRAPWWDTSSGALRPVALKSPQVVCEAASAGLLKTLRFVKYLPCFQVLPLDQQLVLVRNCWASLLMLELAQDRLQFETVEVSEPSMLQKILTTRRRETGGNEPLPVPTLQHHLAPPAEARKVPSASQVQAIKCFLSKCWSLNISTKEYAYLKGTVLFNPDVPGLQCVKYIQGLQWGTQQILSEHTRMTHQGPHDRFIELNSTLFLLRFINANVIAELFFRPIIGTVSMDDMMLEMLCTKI
SF1 mutant ctr – counter-screen for DAX1 inhibitors: nonselective inhibitors with SF-1 AF2 mutant | 2,400 tested, 78% active | inhibition, % at 6.8 µM | HEK293 StAR-luciferase, luminescence | AID 652136 | shares compounds with DAX1 inh-1;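 active = inhibition above the mean of all tested compounds plus 3 SD, cut at about 3% in these data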;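 note: 0% = DAX-1 transfected cells with DMSO and 100% = cells without DAX-1 with DMSO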
* marks the source's active call; other numbers are inactive results; x = no result shown.

SMILES	hgDAF12 agonist	ssDAF-12 act	hcDAF-12 act	DAX1 inh-1	DAX1 inh-2	DAX1 conf	SF1 mutant ctr
CCOc1ccc(S(=O)(=O)Nc2ccc(C(=O)NCC3(N4CCCCC4)CCCCC3)cc2)cc1	1	-1	1	8.7*	2	8.3*	4.9*
O=C(NCCc1cn2ccsc2n1)C1CCCCC1	1	-1	1	0	2	x	x
CNC(=O)C[C@H]1C(=O)N(c2ccc(OC)cc2)C[C@@H]1CSC	0	-1	-1	1	0	x	x
COc1ccc(NC(=O)c2noc3c2CCC3)cc1	13*	0	5	4.9*	1	13*	6.0*
CC1(C)OC(=O)C2=C(CC(CCc3ccccc3)OC2c2ccc(Cl)c(Cl)c2)O1 (stereo not drawn)	3	-1	0	-1	x	x	x
COc1cc(C2C(C#N)=C(N)Oc3cc(O)ccc32)cc(OC)c1OC (stereo not drawn)	-1	-1	0	0	0	x	x
Cc1nc(N)nc(Nc2ccc(C#N)cc2)c1Br	3	-3	-3	-1	0	x	x
O=S(=O)(Nc1cccc(-c2ccc(N3CCCCCC3)nn2)c1)c1ccccc1F	4	-1	4	5.8*	1	6.1*	2
Cc1ccc(S(=O)(=O)N(C)CC(=O)Nc2cc(C)ccn2)cc1	10*	0	5	4.6*	3	6.8*	5.2*
CCOC(=O)Cc1c(C)c2c(C)[nH]nc2oc1=O	2	-1	-1	5.4*	-1	-1	0
CC(C)CCn1c(=O)c2sccc2n2c(CCCC(=O)N3CCC(N4CCCCC4)CC3)nnc12	0	-1	2	4.7*	1	4.6*	4.1*
CCCCNC(=O)C1C(c2ccc(OC)cc2)=Nc2ccccc2N1C(=O)c1ccc2ncccc2c1 (stereo not drawn)	2	0	2	0	x	x	x
O=C1C2CCCN2C(c2ccccc2)N1c1cccc(Cl)c1 (stereo not drawn)	1	-1	0	0	1	x	x
CC1CC(=O)Nc2ccccc2N1C(=O)COc1ccccc1C(N)=O (stereo not drawn)	0	-1	0	1	0	x	x
Cc1cccc(N2CCN(CC(=O)Nc3ccc(S(=O)(=O)N4CCOCC4)cc3)CC2)c1C	-4	-2	-3	-6	-2	x	x
CC(C)N=C1NN=C(c2ccc(F)cc2)CS1	13*	-1	5	5.9*	1	11*	6.0*
COc1c(OC(C)=O)ccc(/C=C/c2ccc3ccccc3n2)c1[N+](=O)[O-]	9	0	4	5.1*	3	12*	6.2*
CN1CCC[C@H]1CCNc1ccc2c(=O)c3ccccc3n(C)c2c1	9	0	5	8.1*	1	15*	9.6*
Cc1c(NC(=S)NC(=O)c2cc3ccccc3o2)cccc1C(=O)O	4	0	3	6.8*	2	6.6*	5.8*
Cc1nc2nc(-c3ccc(Cl)cc3)cn2nc1C	10	0	5	6.2*	0	9.4*	2.9*
Cc1ccc(NC(=O)CSc2ccccc2NC(=O)c2cccc(Cl)c2)cc1Cl	1	-1	0	0	-1	x	x
S=C(NCCc1ccc(Cl)cc1)NC1CCCCC1	5	1	4	5.0*	4	2	3.0*
Cc1cccc(OCCn2c(=O)n(C)c3ccccc32)c1	13*	-1	3	5.8*	3	7.2*	4.3*
COc1ccc(NC(=O)c2cc3ccccc3cc2OC)cc1OC	0	-1	0	-1	1	x	x
COc1cc(C2C(C#N)=C(N)OC3=C2C(=O)CC(C)(C)C3)c([N+](=O)[O-])cc1OC (stereo not drawn)	-2	-1	0	0	1	x	x

Screens from PubChem.
